From PubChem BioAssay
This is a sample that favours compounds with a hit; in the whole collection about 32% have one here.
CYP2C19 inh – blocks human cytochrome P450 2C19; actives 21% (n = 96,000); P33261; AID 778; inhibition, % at 5 µM; CYP2C19 Supersomes, luciferin-H EGE luminescence, 30 min;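 active = CYP2C19 inhibition above a set limit at 5 µM in the primary screen, cut at about 50% in these data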;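 note: plate controls were negative control wells for no effect and 2.5 mM tranylcypromine positive control for full effect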
PostGolgi ctrl – inhibits growth of the yeast control strain; efflux-deficient yeast background strain, growth absorbance A615, 16 h; inhibition, % at 10 µM; actives 5% (n = 98,000); AID 738
CYP2C9 act – increases human cytochrome P450 2C9 activity; actives 1.4% (n = 96,000); AID 1024; activation factor at 5 µM; recombinant CYP2C9, luciferin-H conversion, luminescence; active compounds read high; factor 1 = untreated enzyme, 0 = blocked;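 active = activation factor of 2 or more for CYP2C9 at a 5 µM dose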;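 note: 0 = sulfaphenazole-blocked wells and 1 = vehicle-only wells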
CYP2C19 activ – activators of human cytochrome P450 2C19; recombinant CYP2C19, luciferin-H EGE luminescence; active compounds read high; 0 = fully inhibited enzyme, 1 = untreated enzyme; P33261; AID 1025; activation factor at 5 µM; 96,000 tested, under 10 active;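 active = activation factor of at least 2 at 5 µM in the primary screen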;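 note: 0 = wells with 2.5 mM tranylcypromine and 1 = vehicle-only wells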
CYP2C9 inhib – inhibitors of human CYP2C9; P11712; CYP2C9 Supersomes, luciferin-H conversion, luminescence; inhibition, % at 5 µM; actives 20% (n = 96,000); AID 777;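 active = blocking of liver enzyme CYP2C9 beyond about 50% at 5 µM, limit read from the data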
PostGolgi yeast – growth inhibition of a yeast mutant, post-Golgi transport screen | post-Golgi transport phenotypic cell assay | AID 739 | inhibition, % at 10 µM | actives 0.9% (n = 98,000);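 note: yeast cells grown in 1536-well plates; yeast grown about 18 h at 30C before absorbance read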
Starred values were filed as active, the others as inactive; . = not tested or not shown. Cut-off read from the data, not from the text of the source, unless noted: active = inhibition above about 30%; inactive = the rest.

SMILES	CYP2C19 inh	PostGolgi ctrl	CYP2C9 act	CYP2C19 activ	CYP2C9 inhib	PostGolgi yeast
Oc1ccc(-c2n[nH]c(=S)n2Cc2ccccc2)cc1	18	-1	0.6	0.8	39	5
CCOC(=O)C1CCN(S(=O)(=O)Cc2ccc(Cl)cc2)CC1	87*	19	0.1	0.1	93*	2
O=C(CCC(=O)OCC(=O)c1ccc(Cl)cc1Cl)Nc1cccc2cccnc12	14	38*	1.1	0.9	-6	2
COc1ccccc1NC(=O)C1(C)Cc2ccccc2C(=O)O1 (configuration not stated)	40	-2	2.3*	0.6	-134	4
O=C(Nc1ccccn1)c1ccc2ccccc2n1	-1	15	1	1	3	3
CCOC(=O)N1CCC(NC(=O)C2CCN(S(=O)(=O)N3CCC(C)CC3)CC2)CC1	4	0	0.8	1	21	-2
COc1cccc(CSc2nnc(-c3ccco3)n2C)c1	95*	3	0.8	0.1	17	6
Cc1oc(-c2ccccc2Cl)nc1CSCC(=O)O	-1	11	0.9	1	7	-5
CSCCC(NC(=O)c1ccccc1)C(=O)NCc1ccco1 (configuration not stated)	45	38*	0.9	0.5	9	-7
CS(=O)(=O)N(Cc1ccc(F)cc1)Cc1nc2ccccc2c(=O)[nH]1	31	13	0.9	0.7	5	-4
Cc1cc(C)nc(N2CCC(C(=O)NCc3cccs3)CC2)n1	1	0	1.2	1	-23	20
O=C1C(c2ccncc2)N(CCC2=CCCCC2)C(=O)CN1C1CCCCC1 (configuration not stated)	53*	-4	0.5	0.5	54*	1
Cc1nc2ccc(S(=O)(=O)N(C)CC(=O)N3CCc4ccccc4C3)cc2s1	39	11	0.6	0.6	45	1
O=C(COc1ccc(Cl)cc1)N/N=C/CCc1ccccc1	52*	9	1	0.5	0	-4
Cc1ccc(CNS(=O)(=O)/C=C/c2ccc3c(c2)OCO3)cc1	99*	4	0.8	0	19	13
COc1ccccc1CNC(=O)C[n+]1ccccc1	-7	4	0.8	1.1	22	3
Cc1ccc2c(C)nc(Nc3nc(CSc4nnnn4-c4ccccc4)cc(=O)[nH]3)nc2c1	60*	10	0.1	0.4	88*	7
CCNc1nnc(-c2ccncc2)s1	71*	0	0.8	0.3	23	6
CCN(CC)CCN1C(=O)c2oc3ccccc3c(=O)c2C1c1cccc(Br)c1 (configuration not stated)	37	-7	0.6	0.6	41	-8
N#Cc1ccsc1NC(=O)CN1CCN(c2ccccn2)CC1	15	5	0.8	0.9	22	-4
Cc1noc2ncnc(Oc3ccc4ccccc4c3)c12	46	31*	0.8	0.5	21	-8
O=S(NC1CCCCC1)C12CC3CC(CC(C3)C1)C2 (configuration not stated)	8	6	1.1	0.9	-7	-4
Cc1ccnc(NS(=O)(=O)c2ccc(Oc3ccccc3)cc2)c1	67*	12	0.5	0.3	46	-8
CC(C)CCSc1nc2c(c(=O)[nH]c(=O)n2C)n1CCCc1ccccc1	-7	23	0.9	1.1	6	3
CCOC(=O)C(NC(C)=O)(Nc1ccc(S(=O)(=O)Nc2cc(C)nc(C)n2)cc1)C(F)(F)F (configuration not stated)	4	2	0.9	1	12	-10
SMILES	CYP2C19 inh	PostGolgi ctrl	CYP2C9 act	CYP2C19 activ	CYP2C9 inhib	PostGolgi yeast
CC1=C(C(=O)Nc2ccccc2)C(c2ccncc2)C(C#N)=C(SCC(=O)NC(C)C)N1 (configuration not stated)	78*	0	0.4	0.2	65*	3
O=C(CN1C(=O)NC2(CCc3ccccc32)C1=O)c1ccc2c(c1)OCCO2 (configuration not stated)	58*	-2	0	0.4	96*	6
COc1ccccc1-c1cc(C(=O)NCCN2CCOCC2)no1	-1	5	2.2*	1	-123	11
Cc1nc2ccccc2n1CC(=O)OCC(=O)NCCc1ccccc1	-17	3	1.2	1.2	-15	4
Cc1ccnc2nc(C(=O)Nc3ccc(N4CCOCC4)cc3)nn12	54*	7	0.9	0.5	7	16
COC(=O)c1ccc2c(=O)sc(N3CCC(C(N)=O)CC3)nc2c1	6	0	0.8	0.9	25	-5
O=S(=O)(NCc1ccco1)c1cccc2cccnc12	.	0	.	.	.	-1
OCCN(Cc1ccccc1)CC1CCCCC1	2	6	1	1	-5	0
